# Article PMC5540273 (PLoS ONE, 2017)
# Like-named read-outs stand apart in the source and are kept apart here.
# What was measured:
# CAMK1 = conditions: concentration: 1 μM, replicates: in singlicate; n = 1
# CAMK2A = conditions: concentration: 1 μM, replicates: in singlicate; n = 1
# CAMK2B = conditions: concentration: 1 μM, replicates: in singlicate; n = 1
# CAMK2D = conditions: concentration: 1 μM, replicates: in singlicate; n = 1
# CAMK2G = conditions: concentration: 1 μM, replicates: in singlicate; n = 1
# CAMK4 = conditions: concentration: 1 μM, replicates: in singlicate; n = 1
# CAMKK1 = conditions: concentration: 1 μM, replicates: in singlicate; n = 1
# CAMKK2 = conditions: concentration: 1 μM, replicates: in singlicate; n = 1
# CASK = conditions: concentration: 1 μM, replicates: in singlicate; n = 1
# CDC2L1 = test system: T1, CDC2L1; conditions: concentration: 1 μM, replicates: in singlicate; n = 1
# T1 construct: gene CDK11B
# CDC2L2 = conditions: concentration: 1 μM, replicates: in singlicate; n = 1
# CDC2L5 = test system: T2, CDC2L5; conditions: n = 1
# T2 construct: gene CDK13
# CDK11 = test system: T3, CDK11; conditions: concentration: 1 μM, replicates: in singlicate; n = 1
# T3 construct: gene CDK19
# CDK2 = conditions: concentration: 1 μM, replicates: in singlicate; n = 1
# CDK3 = conditions: concentration: 1 μM, replicates: in singlicate; n = 1
# CDK4-cyclinD1 = conditions: n = 1
# CDK4-cyclinD3 = conditions: n = 1
# CDK4 = conditions: n = 1
# CDK5 = conditions: concentration: 1 μM, replicates: in singlicate; n = 1
# CDK7 = conditions: concentration: 1 μM, replicates: in singlicate; n = 1
# [1] = concentration: 1 μM, replicates: in singlicate
# 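Also: KINOMEscan kinase panel screen.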
smiles,measurement,setting,value
COc1ccc(C)c(Nc2ccnc(Nc3ccc(-c4cnc[nH]4)cc3)n2)c1.Cl [GW784041],%Inh,CAMK1,17%
same,%Inh,CAMK2A,0%
same,%Inh,CAMK2B,1%
same,%Inh,CAMK2D,22%
same,%Inh,CAMK2G,0%
same,%Inh,CAMK4,30%
same,%Inh,CAMKK1,19%
same,%Inh,CAMKK2,0%
same,%Inh,CASK,0%
same,%Inh,CDC2L1,8%
same,%Inh,CDC2L2,16%
same,%Inh,CDC2L5; [1],0%
same,%Inh,CDK11,2%
same,%Inh,CDK2,0%
same,%Inh,CDK3,3%
same,%Inh,CDK4-cyclinD1; [1],0%
same,%Inh,CDK4-cyclinD3; [1],0%
same,%Inh,CDK4; [1],0%
same,%Inh,CDK5,0%
same,%Inh,CDK7,0%
COc1cc(Nc2nccc(N3CCC(NC(=O)Nc4ccc5c(c4)OCO5)C3)n2)cc(OC)c1OC (centres unmarked) [GSK1379766],%Inh,CAMK1,28%
same,%Inh,CAMK2A,0%
same,%Inh,CAMK2B,0%
same,%Inh,CAMK2D,14%
same,%Inh,CAMK2G,28%
same,%Inh,CAMK4,0%
same,%Inh,CAMKK1,21%
same,%Inh,CAMKK2,24%
same,%Inh,CASK,4%
same,%Inh,CDC2L1,0%
same,%Inh,CDC2L2,18%
same,%Inh,CDC2L5; [1],0%
same,%Inh,CDK11,2%
same,%Inh,CDK2,0%
same,%Inh,CDK3,2%
same,%Inh,CDK4-cyclinD1; [1],0%
same,%Inh,CDK4-cyclinD3; [1],14%
same,%Inh,CDK4; [1],0%
same,%Inh,CDK5,0%
same,%Inh,CDK7,0%
COc1cccc(C2=C(Nc3cccc(O)c3)C(=O)NC2=O)c1 [SB-390771],%Inh,CAMK1,4%
same,%Inh,CAMK2A,17%
same,%Inh,CAMK2B,0%
same,%Inh,CAMK2D,25%
same,%Inh,CAMK2G,34%
same,%Inh,CAMK4,0%
same,%Inh,CAMKK1,15%
same,%Inh,CAMKK2,28%
same,%Inh,CASK,28%
same,%Inh,CDC2L1,0%
same,%Inh,CDC2L2,15%
same,%Inh,CDC2L5; [1],0%
same,%Inh,CDK11,0%
same,%Inh,CDK2,18%
same,%Inh,CDK3,13%
same,%Inh,CDK4-cyclinD1; [1],0%
same,%Inh,CDK4-cyclinD3; [1],0%
same,%Inh,CDK4; [1],0%
same,%Inh,CDK5,0%
same,%Inh,CDK7,98.3%
CN(c1ccc(NC(=O)N2CCN(CCCN3CCOCC3)CC2)cc1)c1ccnc(Nc2ccc(CS(C)(=O)=O)cc2)n1.Cl [GW830899],%Inh,CAMK1,0%
same,%Inh,CAMK2A,0%
same,%Inh,CAMK2B,0%
same,%Inh,CAMK2D,1%
same,%Inh,CAMK2G,0%
same,%Inh,CAMK4,0%
same,%Inh,CAMKK1,19%
same,%Inh,CAMKK2,0%
same,%Inh,CASK,0%
same,%Inh,CDC2L1,2%
same,%Inh,CDC2L2,1%
same,%Inh,CDC2L5; [1],0%
same,%Inh,CDK11,0%
same,%Inh,CDK2,0%
same,%Inh,CDK3,18%
same,%Inh,CDK4-cyclinD1; [1],0%
same,%Inh,CDK4-cyclinD3; [1],0%
same,%Inh,CDK4; [1],0%
same,%Inh,CDK5,0%
same,%Inh,CDK7,0%
CN(c1ccc(NC(=O)Nc2cccc(Cl)c2)cc1)c1ccnc(N)n1.Cl [GW830707],%Inh,CAMK1,2%
same,%Inh,CAMK2A,0%
same,%Inh,CAMK2B,0%
same,%Inh,CAMK2D,10%
same,%Inh,CAMK2G,8%
same,%Inh,CAMK4,14%
same,%Inh,CAMKK1,0%
same,%Inh,CAMKK2,14%
same,%Inh,CASK,7%
same,%Inh,CDC2L1,0%
same,%Inh,CDC2L2,12%
same,%Inh,CDC2L5; [1],43%
same,%Inh,CDK11,77%
same,%Inh,CDK2,9%
same,%Inh,CDK3,0%
same,%Inh,CDK4-cyclinD1; [1],57%
same,%Inh,CDK4-cyclinD3; [1],0%
same,%Inh,CDK4; [1],4%
same,%Inh,CDK5,5%
same,%Inh,CDK7,24%
Cn1cc(-c2cnc(N)c3c(-c4ccc5c(c4)CCN5C(=O)Cc4ccccc4)csc23)cn1 [GSK2593074],%Inh,CAMK1,0%
same,%Inh,CAMK2A,29%
same,%Inh,CAMK2B,12%
same,%Inh,CAMK2D,0%
same,%Inh,CAMK2G,13%
same,%Inh,CAMK4,0%
same,%Inh,CAMKK1,11%
same,%Inh,CAMKK2,19%
same,%Inh,CASK,23%
same,%Inh,CDC2L1,4%
same,%Inh,CDC2L2,1%
same,%Inh,CDC2L5; 1 µM,0%
same,%Inh,CDK11,18%
same,%Inh,CDK2,0%
same,%Inh,CDK3,1%
same,%Inh,CDK4-cyclinD1; 1 µM,0%
same,%Inh,CDK4-cyclinD3; 1 µM,0%
same,%Inh,CDK4; 1 µM,0%
same,%Inh,CDK5,2%
same,%Inh,CDK7,19%
Cn1cc(-c2ccc3c(c2)CCN3C(=O)Cc2cc(F)cc(C(F)(F)F)c2)c2c(N)ncnc21 [GSK2635225],%Inh,CAMK1,5%
same,%Inh,CAMK2A,0%
same,%Inh,CAMK2B,0%
same,%Inh,CAMK2D,0%
same,%Inh,CAMK2G,12%
same,%Inh,CAMK4,0%
same,%Inh,CAMKK1,0%
same,%Inh,CAMKK2,8%
same,%Inh,CASK,2%
same,%Inh,CDC2L1,5%
same,%Inh,CDC2L2,24%
same,%Inh,CDC2L5; [1],0%
same,%Inh,CDK11,95.2%
same,%Inh,CDK2,6%
same,%Inh,CDK3,4%
same,%Inh,CDK4-cyclinD1; [1],0%
same,%Inh,CDK4-cyclinD3; [1],0%
same,%Inh,CDK4; [1],32%
same,%Inh,CDK5,0%
same,%Inh,CDK7,11%
COc1cccc(NC(=O)NCCNc2ccnc(Nc3ccc(F)cc3)n2)c1 [GSK1379879],%Inh,CAMK1,7%
same,%Inh,CAMK2A,0%
same,%Inh,CAMK2B,0%
same,%Inh,CAMK2D,0%
same,%Inh,CAMK2G,14%
same,%Inh,CAMK4,0%
same,%Inh,CAMKK1,13%
same,%Inh,CAMKK2,3%
same,%Inh,CASK,0%
same,%Inh,CDC2L1,0%
same,%Inh,CDC2L2,27%
same,%Inh,CDC2L5; [1],0%
same,%Inh,CDK11,22%
same,%Inh,CDK2,0%
same,%Inh,CDK3,0%
same,%Inh,CDK4-cyclinD1; [1],9%
same,%Inh,CDK4-cyclinD3; [1],1%
same,%Inh,CDK4; [1],0%
same,%Inh,CDK5,0%
same,%Inh,CDK7,0%
Cc1ccc(NC(=O)c2ccc(Cl)c(Cl)c2)cc1-c1ccc(C(=O)Nc2ccncc2)cc1 [GSK1398460],%Inh,CAMK1,27%
same,%Inh,CAMK2A,0%
same,%Inh,CAMK2B,0%
same,%Inh,CAMK2D,7%
same,%Inh,CAMK2G,0%
same,%Inh,CAMK4,9%
same,%Inh,CAMKK1,0%
same,%Inh,CAMKK2,4%
same,%Inh,CASK,0%
same,%Inh,CDC2L1,2%
same,%Inh,CDC2L2,14%
same,%Inh,CDC2L5; [1],0%
same,%Inh,CDK11,13%
same,%Inh,CDK2,0%
same,%Inh,CDK3,5%
same,%Inh,CDK4-cyclinD1; [1],0%
same,%Inh,CDK4-cyclinD3; [1],0%
same,%Inh,CDK4; [1],0%
same,%Inh,CDK5,0%
same,%Inh,CDK7,0%
CC(C)c1nc(-c2ccc(F)c(NS(=O)(=O)c3c(F)cccc3F)c2)c(-c2ccnc(Nc3ccc(N4CCOCC4)nc3)n2)s1 [GSK1804250],%Inh,CAMK1,54%
same,%Inh,CAMK2A,0%
same,%Inh,CAMK2B,0%
same,%Inh,CAMK2D,7%
same,%Inh,CAMK2G,27%
same,%Inh,CAMK4,0%
same,%Inh,CAMKK1,17%
same,%Inh,CAMKK2,21%
same,%Inh,CASK,0%
same,%Inh,CDC2L1,0%
same,%Inh,CDC2L2,0%
same,%Inh,CDC2L5; [1],0%
same,%Inh,CDK11,2%
same,%Inh,CDK2,95.5%
same,%Inh,CDK3,35%
same,%Inh,CDK4-cyclinD1; [1],26%
same,%Inh,CDK4-cyclinD3; [1],0%
same,%Inh,CDK4; [1],87%
same,%Inh,CDK5,51%
same,%Inh,CDK7,10%
